Test results reported in PubChem BioAssay (NCI).
This is part of a sample that, as a whole, favours compounds with a hit. Of some 83,000 tested, about 20% had one in any assay.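 Cell lines were cultured in 96-well plates, exposed to a single compound concentration, and assessed for percent growth 48 hours later.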 Values without a mark were called inactive. The source made the active and inactive calls. The calls were made as follows: active = growth percent below 10; inactive = the rest.

Experiments:
Assay in all cases: NCI-60 one-dose screen, 48 h (100 = growth as untreated, 0 = no growth, -100 = all killed)
Details in all cases: 10 µM unless noted
[1] = system: NCI-H23 lung
[2] = system: NCI-H226 lung
[3] = system: NCI-H322M lung
[4] = system: HOP-62 NSCLC
[5] = system: NCI-H460 lung
[6] = system: HOP-92 NSCLC
[7] = system: NCI-H522 lung
[8] = system: A549/ATCC NSCLC
[9] = system: 786-0 renal
[10] = system: COLO 205 colon
[11] = system: DU-145 prostate
[12] = system: K-562 leukemia
[13] = system: MALME-3M melanoma
[14] = system: MDA-MB-231 breast
[15] = system: RXF 393 renal
[16] = system: SF-268 CNS
[17] = system: SF-295 CNS
[18] = system: SF-539 CNS
[19] = system: UACC-257 melanoma
[20] = system: M14 melanoma

| SMILES | growth [1] | growth [2] | growth [3] | growth [4] | growth [5] | growth [6] | growth [7] | growth [8] | growth [9] | growth [10] | growth [11] | growth [12] | growth [13] | growth [14] | growth [15] | growth [16] | growth [17] | growth [18] | growth [19] | growth [20] |
| --- | --- | --- | --- | --- | --- | --- | --- | --- | --- | --- | --- | --- | --- | --- | --- | --- | --- | --- | --- | --- |
| COc1cnc2c(c1)C(=O)c1c-2n(CCCNC2=NCCS2)c(=O)c2cc([N+](=O)[O-])ccc12 | -47.1% (active) | 8.43% (active) | -19.6% (active) | -59.6% (active) | -81.9% (active) | 24.9% | 22.8% | -77.2% (active) | -93% (active) | -67.1% (active) | -74.7% (active) | -14.9% (active) | -60.6% (active) | -58.4% (active) | -2.16% (active) | -39.4% (active) | 11.7% | -66.5% (active) | 35.4% | -73.5% (active) |
| Cn1c(/C(C#N)=C/c2ccc3ccccc3c2)cc2ccccc21 | 19.4% | 40.5% | 48.9% | 38.2% | 6.27% (active) | 64.8% | 27.1% | 29.8% | 34.1% | 2.87% (active) | 14.9% | 13.9% | 46.5% | 5.53% (active) | 41.1% | 42.9% | 3.45% (active) | 3.9% (active) | 84.8% | 5.87% (active) |
| N#CC1=C(N)Oc2ccc3ccccc3c2C1c1ccccc1Cl (stereo not given) | 61.6% | 70.8% | 74.9% | 38.7% | 20.4% | 69.1% | 34.4% | 53% | 42.4% | 39.3% | 73.3% | 13.2% | 46.2% | 51.3% | 58.7% | 57.7% | 11.7% | 35% | 66.7% | 13.4% |
| Cc1cc2nc3c4cc(N)ccc4n(CCN(C)C)c3nc2cc1C | 6.58% (active) | 1.78% (active) | 7.13% (active) | 19% | 0.661% (active) | 37.6% | 13.2% | 5.34% (active) | 26.2% | -18.5% (active) | 12.6% | 5.75% (active) | -16.6% (active) | 7.84% (active) | 15.3% | 29.7% | 1.26% (active) | 10.5% | 11.9% | 7.08% (active) |
| Cc1oc(-c2ccccc2Cl)cc1C(=O)Nc1ccc(S(N)(=O)=O)cc1 | 96.4% | 96.1% | 102% | 105% | 107% | 107% | 97.3% | 105% | 103% | 116% | 104% | 96.3% | 98.6% | 93.3% | 111% | 104% | 104% | 95.4% | 95% | 93.8% |
| N#C/C(=C\c1ccc(-c2ccc(Cl)cc2)o1)c1nc(-c2ccco2)cs1 | 93.9% | 89.3% | 91.6% | 97.5% | 96% | 85.8% | 90.6% | 91.9% | 104% | 109% | 103% | 94.4% | 99.9% | 85.3% | 108% | 101% | 92.9% | 94.7% | 104% | 98.9% |
| CCNCCCn1c2c(c3ccc([N+](=O)[O-])cc3c1=O)C(=O)c1cc(OC)cnc1-2 | -57.2% (active) | -44% (active) | 2.15% (active) | -66.6% (active) | -63% (active) | -11.5% (active) | -16.1% (active) | -81.8% (active) | -91.7% (active) | -30.9% (active) | 2.6% (active) | -3.04% (active) | -61.8% (active) | -32.6% (active) | -85.8% (active) | 1.69% (active) | -1.1% (active) | -48.2% (active) | -45.3% (active) | -37.1% (active) |
